Results from PubChem BioAssay (NCI).
This is part of a sample that, as a whole, favours compounds with a hit. Of some 83,000 tested, about 20% had one in any assay.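 How to read the values: 0–100, growth inhibition (40 = 60% inhibited); 0, no net growth; -100 to 0, cell death (-40 = 40% of starting cells died; -100 = all dead).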 Values without a mark were called inactive. The source made the active and inactive calls. Rule for the calls: active = growth percent below 10; inactive = the rest.

What follows are molecules tested on OVCAR-8 ovarian (assay: NCI-60 one-dose screen, 48 h (100 = growth as untreated, 0 = no growth, -100 = all killed)). Conditions: 10 µM unless noted.
With `O=C(Cn1c2ccccc2c2ccncc21)N/N=C/c1c[nH]c2ccccc12` the growth was 40.9%. Molecule `Cc1ccc(-c2nc3c(N=Nc4ccc(S(N)(=O)=O)cc4)c(N)nn3c(N)c2C#N)cc1` has a growth of 44.1%. In the case of `O=C(Nc1ccccc1Cl)c1c[nH]c(=O)c(-c2ccc(N3CCCOC4(CC4)C3)cc2)c1`, the growth was 58.3%. `OC(COc1ccccc1Cl)CN1CCN(c2ccc(Cl)cc2)CC1` (stereo not drawn) showed a growth of 104%. `Nc1nccc2c1ccn2-c1ccc(NC(=O)Nc2cccc(C(F)(F)F)c2)cc1` was tested, and the growth was 93.1%. Molecule `O=C(Nc1ccc(-n2ccc3c(NC(=O)c4ccccc4)nccc32)cc1)Nc1cccc(C(F)(F)F)c1` has a growth of 48.5%. Molecule `O=C1C(Cl)=C(Nc2ccccc2)C(=O)C(Cl)=C1Nc1ccccc1` has a growth of 103%. `CC(=O)Nc1ccc([I+]c2ccc([N+](=O)[O-])cc2)cc1` gave a growth of 95%. `CCN1CCN(Cc2ccc(NC(=O)Nc3cccc(-n4ccc5c(NC(=O)c6ccccc6)nccc54)c3)cc2C(F)(F)F)CC1` was tested, and the growth was 91%. For `O=C(Nc1cccc(-n2ccc3c(NC(=O)c4ccccc4)nccc32)c1)c1cccc(C(F)(F)F)c1`, the growth was 3.8% (active). Molecule `CC(=O)N[C@@H](CNC(=O)c1cc(NC(=O)c2cc(NC(=O)c3cc(NC(=O)c4nccn4C)cn3C)cn2C)cn1C)CC(=O)Nc1cn(C)c(C(=O)Nc2cc(C(=O)Nc3cc(C(=O)Nc4cc(C(=O)NCCCN(C)CCCNC(=O)c5cccc(C(=O)O)c5)n(C)c4)n(C)c3)n(C)c2)n1` has a growth of 96%. With `CCOC(=O)c1cnc2c(OC)ccc(OC)c2c1Cl` the growth was 101%. In the case of `NS(=O)(=O)c1ccc(Nc2nc(O)c(/C=C3\C=Nc4ccccc43)s2)cc1`, the growth was 94.5%. `CNC(=O)NN` showed a growth of 97.5%. `Cc1cc(O[C@@H]2O[C@@H](C)[C@H](O)[C@@H](O)[C@H]2O)c2c3c(c(O[C@@H]4O[C@@H](C)[C@H](O)[C@@H](O)[C@H]4O)cc2c1)C(=O)c1c(O)cccc1C3=O` gave a growth of 22.9%. In the case of `Cc1cccc(Cc2cnc(NC(=O)CCc3ccc(C)o3)s2)c1`, the growth was 20.3%. `C=CC(=O)NC(=O)Nc1ccccc1Cl` was tested, and the growth was 84.5%. With `COc1cccc(-c2nc3sccn3c2-c2ccnc(NCCNC(=O)c3ccccc3)n2)c1` the growth was 62.5%. In the case of `COc1ccc(-c2nn(-c3ccc(NC(=O)Nc4ccc(Cl)c(C(F)(F)F)c4)cc3)cc2-c2ccncc2)cc1Cl`, the growth was 9.53% (active). Molecule `CC(C)CNCC(O)COc1ccc(C(C)(C)c2ccc(OCC(O)CNCC(C)C)cc2)cc1` (stereo not drawn) has a growth of 53.4%. For `Cc1ccc2[nH]c3nc4cccnc4c(C)c3c2c1`, the growth was 88.3%. `O=C(Nc1ccc(-n2ccc3c(NC(=O)c4ccccc4)nccc32)cc1)c1ccc(Cl)c(C(F)(F)F)c1` showed a growth of 23%. In the case of `COc1ccc(-c2nn(-c3ccc(NC(=O)Nc4ccc(Cl)c(Cl)c4)cc3)cc2-c2ccncc2)cc1Cl`, the growth was 11.6%. In the case of `Nc1nccc2c1ccn2-c1cccc(NC(=O)c2ccc(N3CCOCC3)c(C(F)(F)F)c2)c1`, the growth was 0.868% (active). Molecule `COc1ccc(/C=C/C(=O)/C=C(/C=C/c2ccc(OC)c(OC)c2OC)OB(F)F)c(OC)c1OC` has a growth of 10%. For `Cc1cc[n+](CCCC[n+]2ccc(C)cc2)cc1`, the growth was 108%. `COC1=C(OC)C(=O)C=CC1=O` showed a growth of 110%. `Cc1ccccc1C[P+](c1ccccc1)(c1ccccc1)c1ccccc1` gave a growth of 18.7%. In the case of `CC/C(=C(\CC)c1ccc(OCCN(CC)CC)cc1)c1ccc(OCCN(CC)CC)cc1`, the growth was 53.3%. `COc1cccc(-c2nc3sccn3c2-c2ccnc(NCCNC(=O)Nc3cccc(C(F)(F)F)c3)n2)c1` gave a growth of 21.3%. `COc1ccc(-c2cnc(-c3ccc(F)cc3)[nH]2)cc1` showed a growth of 103%. `O=C(Nc1ccc(-n2cc(-c3ccncc3)c(-c3ccc(O)c(Cl)c3)n2)cc1)c1ccc(Cl)c(C(F)(F)F)c1` was tested, and the growth was 17.8%. For `O=C(Nc1ccc(-n2ccc3c(NC(=O)c4ccccc4)ncnc32)cc1)c1ccc(Cl)c(C(F)(F)F)c1`, the growth was 3.65% (active). `C=CC(=O)Nc1cccc(Nc2nc(Nc3ccc(OCCOC(F)F)cc3)ncc2F)c1` gave a growth of 46%. `O=[N+]([O-])c1cccc(C(c2ccccc2)c2ccccc2)c1` gave a growth of 98%. `O=C(NCCNc1nccc(-c2c(-c3cccc(O)c3)nc3sccn23)n1)Nc1cccc(C(F)(F)F)c1` was tested, and the growth was 41.2%. `O=C(Nc1cccc(-n2ccc3c(NC(=O)c4ccccc4)nccc32)c1)c1cc(N2CCOCC2)cc(C(F)(F)F)c1` was tested, and the growth was 2.86% (active). For `O=C(Nc1ccc(-n2cc(-c3ccncc3)c(-c3ccc(O)c(Cl)c3)n2)cc1)c1cc(C(F)(F)F)cc(C(F)(F)F)c1`, the growth was 69.5%.
